Measured values published in ChEMBL document CHEMBL1201862, “PubChem BioAssay data set” (2004).
In all, about 400,000 compounds went through this assay and about 2,100 (0.53%) were called active. About 14% were inconclusive and are not listed. This is one part of a sample in which actives are shown more often than they occur. How the calls were made is not given here.

Each molecule was assayed against Ataxin-2 (Homo sapiens) (UniProt Q99700) (assay: qHTS for Inhibitors of ATXN expression.).
Assay type: functional

Chain of Ataxin-2 (Homo sapiens) (Q99700 whole entry): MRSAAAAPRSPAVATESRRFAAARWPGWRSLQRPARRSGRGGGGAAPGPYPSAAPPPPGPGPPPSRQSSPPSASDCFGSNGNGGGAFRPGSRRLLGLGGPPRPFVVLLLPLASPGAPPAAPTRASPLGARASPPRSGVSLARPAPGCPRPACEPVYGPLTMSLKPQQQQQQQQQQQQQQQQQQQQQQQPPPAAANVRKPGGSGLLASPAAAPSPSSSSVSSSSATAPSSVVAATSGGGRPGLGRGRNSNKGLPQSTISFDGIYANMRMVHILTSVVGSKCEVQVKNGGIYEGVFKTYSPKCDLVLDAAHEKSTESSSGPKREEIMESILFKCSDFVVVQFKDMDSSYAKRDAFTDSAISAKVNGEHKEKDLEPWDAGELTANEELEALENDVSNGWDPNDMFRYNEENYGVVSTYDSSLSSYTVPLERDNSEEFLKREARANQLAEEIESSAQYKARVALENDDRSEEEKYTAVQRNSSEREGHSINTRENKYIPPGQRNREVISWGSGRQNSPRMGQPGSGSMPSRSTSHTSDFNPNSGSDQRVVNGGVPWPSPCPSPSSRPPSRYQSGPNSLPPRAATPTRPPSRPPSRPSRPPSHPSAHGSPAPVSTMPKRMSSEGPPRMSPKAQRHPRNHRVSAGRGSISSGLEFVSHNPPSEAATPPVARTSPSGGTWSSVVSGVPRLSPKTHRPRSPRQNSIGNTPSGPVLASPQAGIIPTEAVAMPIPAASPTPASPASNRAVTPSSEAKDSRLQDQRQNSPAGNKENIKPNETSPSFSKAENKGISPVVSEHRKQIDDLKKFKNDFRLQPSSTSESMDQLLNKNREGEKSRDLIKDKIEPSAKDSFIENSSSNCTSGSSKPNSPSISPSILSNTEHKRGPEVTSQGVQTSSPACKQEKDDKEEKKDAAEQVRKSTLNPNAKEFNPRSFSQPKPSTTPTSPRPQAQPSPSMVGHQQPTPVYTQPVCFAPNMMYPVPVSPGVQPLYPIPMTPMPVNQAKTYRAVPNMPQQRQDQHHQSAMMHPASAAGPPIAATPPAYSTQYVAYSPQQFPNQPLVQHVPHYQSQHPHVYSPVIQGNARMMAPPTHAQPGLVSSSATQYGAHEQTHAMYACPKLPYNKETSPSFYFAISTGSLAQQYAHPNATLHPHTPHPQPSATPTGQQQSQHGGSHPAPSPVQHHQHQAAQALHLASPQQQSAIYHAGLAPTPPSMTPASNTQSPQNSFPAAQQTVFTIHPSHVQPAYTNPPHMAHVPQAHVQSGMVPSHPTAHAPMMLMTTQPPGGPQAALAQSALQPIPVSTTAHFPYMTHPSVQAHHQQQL

Compound | Potency
O=C(CCCCC(=O)NN=Cc1ccc(Cl)cc1)NN=Cc1ccc(Cl)cc1 | 39.8 µM (active)
Cc1ccc(OCC(=O)Nc2ccc(CN3CCOCC3)cc2)cc1C | inactive
O=C1OCCN1C(=O)[C@H]1[C@H](c2ccccc2)C(c2ccccc2)=NN1c1ccccc1 | inactive
O=C1CN(C(=O)NCC(=O)N2CCCC2)c2ccccc2N1 | inactive
C#CCOc1ccc(C2C3=C(CC(C)(C)CC3=O)N(CC(=O)O)C3=C2C(=O)CC(C)(C)C3)cc1 | inactive
CC(C)Cn1nc(NC(=O)c2cccs2)c2cc3ccccc3nc21 | inactive
CC1=C/C(=N\OS(=O)(=O)c2ccccc2)C(C(C)C)=CC1=O | 31.6 µM (active)
COc1ccc(CCC(C)NCCc2ccc(Cl)cc2Cl)cc1 (centres undefined) | 39.8 µM (active)
CN1C(=O)/C(=N\C2CCCCC2)c2c3ccccc3c(O)c3cccc1c23 | inactive
COc1ccc(C(NC(=O)C2CCN(CCOc3ccc(Cl)cc3Cl)CC2)c2ccccc2C)cn1 (centres undefined) | 31.6 µM (active)
Cc1ccc(Cn2c(=O)c3ccccc3n3nc(C)cc23)cc1 | inactive
N#CCCN(C(=O)CCl)c1cccc(Cl)c1 | 8.91 µM (active)
O=C(COC(=O)CCSc1ccccc1Cl)NCc1ccco1 | inactive
O=S(=O)(Nc1nc2ccccc2nc1Cl)c1ccc(Cl)cc1 | inactive
COn1c(=O)c(-c2ccc(F)cc2)[n+]([O-])c2ccccc21 | inactive
COc1ccc2sc(-c3ccc(N(C)C)cc3)c(C#Cc3cncn3C)c2c1 | inactive
CCOC(=O)c1cc2c(=O)n3ccccc3nc2n(Cc2ccco2)/c1=N\C(=O)c1cccc(C)c1 | inactive
O=[N+]([O-])c1cc(-c2ncccn2)c([N+](=O)[O-])s1 | 25.1 µM (active)
CCOc1ccc(-c2cnc3cccnn23)cc1 | inactive
COc1ccc(C(=O)/C=C/c2cn(CC(O)CN3CCN(C)CC3)c3ccccc23)cc1OC (centres undefined) | inactive
COc1ccc(-c2nc(C#N)c(N3CCCCC3)o2)cc1 | inactive
O=C(Oc1c(-c2ccco2)oc2ccccc2c1=O)c1cccnc1 | inactive
COc1ccc(CCNC(=O)CCCn2c(=O)c3ccccc3n(Cc3cccc(Cl)c3)c2=O)cc1OC | 39.8 µM (active)
CCCn1c(SCC(=O)NCCCN2CCCC2=O)nc2ccccc2c1=O | inactive
Cc1cc(C)c2sc(N(CCCN(C)C)C(=O)c3ccc(S(=O)(=O)N(C)C4CCCCC4)cc3)nc2c1 | 35.5 µM (active)

Compound | Potency
COc1ccc(-c2cc3c(=O)n(CC(=O)NCc4ccc(Cl)cc4)ncn3n2)cc1 | inactive
Nc1c(C(=O)NCc2ccccc2)c2nc3ccccc3nc2n1CCCN1CCOCC1 | inactive
COc1ccc(/C=C/C(=O)Nc2cccnc2)cc1OC | inactive
Cc1cccc(C2=NN(c3ccc(Br)cc3)[C@@H](C(=O)N3CCOC3=O)[C@@H]2c2ccc(Cl)cc2)c1 | inactive
CC(=O)Nc1ccc(S(=O)(=O)Nc2nc3nc(-c4ccccc4)cc(-c4ccccc4)n3n2)cc1 | inactive
CC(=O)Nc1nn(C)c2nc3ccc(C)cc3cc12 | inactive
CCC(C)Nc1ccc(NC(C)CC)cc1 (centres undefined) | 31.6 µM (active)
O=c1[nH][nH]c(=O)c2c(NS(=O)(=O)c3ccccc3)cccc12 | inactive
COc1cc(O)ccc1-c1nc2cc(C)ccn2c1Nc1ccccc1C | 35.5 µM (active)
CC(C)C[C@H](NC(=O)c1[nH]cnc1C(=O)Nc1ccc(CNC(=O)OC(C)(C)C)cc1)C(=O)OC(C)(C)C | 28.2 µM (active)
CCN(CC)CCNC(=O)c1cc2c(-c3ccc(Cl)cc3)nn(C)c2s1 | 22.4 µM (active)
Sc1nnc(-c2ccccc2)n1/N=C/c1cccc(Cl)c1 | inactive
COc1ccc2c(Cl)c(C(=O)N/N=C3\CCCC(=O)C3)sc2c1 | inactive
COc1ccc2cc3cc(C(=O)Nc4ccc5c(c4)OCO5)oc3nc2c1 | 22.4 µM (active)
CN(C(=O)COC(=O)c1ccc([N+](=O)[O-])cc1N)c1ccccc1 | inactive
Cc1cc(NC2CCCCC2)n2c(n1)nc1ccccc12 | inactive
COc1ccccc1[C@@H]1C(c2ccccc2)=NN(c2ccccc2)[C@H]1C(=O)N1CCOC1=O | inactive
COc1ccc(C[C@H]2CN3C(=NC[C@@H]3Cc3ccccc3)N2CCNC(=O)c2ccc(C)c(Br)c2)cc1 | 22.4 µM (active)
CCOc1ccc2nc(N3CCCN(C(=O)Nc4ccccc4C)CC3)c(C#N)cc2c1 | inactive
COc1cc(OC)cc(N2C(=O)CSCC2=O)c1 | inactive
O=c1c2nccnc2[nH]c(=S)n1Cc1ccccc1Cl | inactive
COCCn1c(SCC(=O)Nc2ccc(NC(C)=O)cc2)nc2ccccc2c1=O | inactive
Cc1ccc(-c2[nH]ncc2/C=N/n2c(COc3ccccc3)nc3ccccc3c2=O)cc1 | 39.8 µM (active)
COc1ccc(/C=N/Nc2cc(C)nc3ccc(OC)cc23)c(OC)c1 | inactive
